In the library only some 4.3% were active in any assay of this set; here they are far more common.
MCF10A rerep – A quantitative high throughput screen for small molecules that induce DNA re-replication in MCF 10a normal breast cells. MCF 10A DNA re-replication, Hoechst nuclear intensity, 48 h. Potency, µM (highest dose often 46.1 µM), inactives show at the top dose activity, positive = re-replication, usual class: activators. 350,000 compounds, 2.9% hits. AID 624296, 2012; further: potency means the concentration at half of the fitted maximal effect; % of control where 0% means no effect; nearly all actives have a fitted effect of over 50% in size
SW480 rerep – A quantitative high throughput screen for small molecules that induce DNA re-replication in SW480 colon adenocarcinoma cells; AID 624297, 2012; 340,000 compounds, 1.8% hits; Potency, µM (titrated, usually from 46.1 µM), inactives show at the top dose re-replication activation, actives largely listed as activators; SW480 DNA re-replication, Hoechst DNA content imaging, 48 h; further: potency means the concentration at half of the fitted maximal effect; % of control where 0% means no effect; nearly all actives have a fitted effect of over 55% in size
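Cells (250 per well) received 23 nL compound or DMSO by pin tool and were kept 48 hr at 37 C, 5% CO2. Nuclei were then stained with Hoechst for 40 min and scanned for DNA content.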
uPA surface inh – qHTS for Inhibitors of Cell Surface uPA Generation | cell surface uPA generation assay, qHTS | Potency, µM (highest dose often 38.3 µM), without a hit: top-dose activity change, negative = inhibition, hits mostly inhibitors | 330,000 compounds, 0.31% hits | AID 540303, 2011; active means well fitted inhibition curve with a large enough effect; inconclusive means small, poorly fitted or top-dose-only effect; inactive means no such curve, though single readings can be large or run the other way; tested in mouse RAW 264.7 cells; further: potency means the concentration at half of the fitted maximal effect; on the % scale 0 is the no-effect control and ±100 the full control effect; nearly all actives have a fitted effect of over 55% in size
Giardia kill – Small Molecules that selectively kill Giardia lamblia: qHTS; Giardia lamblia trophozoite viability; activity change, % at 7.66 µM, hits read low; 340,000 compounds, 0.15% hits; AID 540267, 2011; in the data active means activity change below about -80%; inconclusive means between about -30% and that limit;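 further: parasites exposed to compound for two days anaerobically before the ATP read; on the % scale 0 is the no-effect control and ±100 the full control effect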
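Each well holds 100 Giardia trophozoites and compound. After two days (48 hrs) at 37 deg C in anaerobic conditions, ATP is quantified by luminescence.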
* marks the source's active call; other numbers are inactive results; ? = inconclusive; . = not tested or not shown; [ ] = another dose, or the depositor's remark. Unless noted, the call rests on the fitted dose curve; in most records, active means well fitted activation curve with a large enough effect; inconclusive means small, poorly fitted or top-dose-only effect; inactive means no such curve, though single readings can be large or run the other way.

SMILES	MCF10A rerep	SW480 rerep	uPA surface inh	Giardia kill
CCOc1ccc(C(NC(=O)CC)c2c(O)ccc3ccccc23)cc1 (centres undefined)	?	9.2µM*	?	5.0
N[C@@H](C(=O)O)c1ccc(O)c(C(=O)O)c1	.	.	.	4.8
CCOC(=O)CCc1c(C)c2ccc(OCC)c(C)c2oc1=O	9.6%	-2.3%	.	-4.3
O=C(Cc1ccccc1F)N1CCN(S(=O)(=O)c2ccc(Cl)cc2)CC1	16.4µM*	?	-5.0%	-11.5
CCOC(=O)C1CCN(Cc2ccc(OC)c(C)c2OC)CC1	2.8%	-1.9%	-0.2%	2.6
COc1ccc(N2CCN(CNC(=O)c3ccccc3)CC2)cc1	0.92µM*	-1.0%	11.0%	-7.0
CCOCCCn1c(=NC(=O)c2cccs2)c(C#N)cc2c(=O)n3ccccc3nc21	?	11.6µM*	-4.4%	3.0
CCC1(c2ccccc2)C(=O)N=C(N)N(C#N)C1=O (centres undefined)	?	-7.1%	15.4%	-5.2
N#Cc1c(NCCCO)nc(-c2ccco2)c2c1CCCC2	18.4µM*	5.8µM*	-2.8%	-13.1
O=C(NCc1cccnc1)/C(=C/c1ccc(-c2cccc(Cl)c2)o1)S(=O)(=O)c1ccccc1	?	3.8%	-8.0%	3.5
O=C(CNC(=O)c1ccccc1O)N/N=C/c1cc(Br)ccc1OC(=O)/C=C/c1ccco1	16.2%	?	-4.9%	-13.4
Cc1cc2nc(/C=C/c3nc4cc(C)c(C)cc4[nH]3)[nH]c2cc1C	?	23.1µM*	-0.4%	2.8
C/C(=N\NC(=O)c1ccccc1F)c1cccc(NC(=O)c2ccc(C)cc2)c1	5.9%	7.9%	?	?
O=c1cc(O)c2sc(Nc3ccc(F)cc3)nc2[nH]1	16.4µM*	?	3.4%	-10.0
CCCCCCCCOc1ccccc1C(=O)Nc1ccc(C(=O)OCC[N+](C)(CC)CC)cc1	26.6µM*	-1.5%	.	.
CCOC(=O)CC1=NN(c2ccccc2)C(=O)/C1=C\c1ccc(OC)cc1OC	10.3µM*	?	-1.6%	-27.2
CCC(=O)NC(=S)Nc1cccc(Cl)c1N1CCCCC1	?	11.2µM*	.	12.8
Cc1ccc2nc(C(F)(F)F)c(C#N)c(N)c2c1	3.26µM*	?	.	20.3
COc1ccc(C#Cc2c(-c3ccsc3)oc3ccc(N4CCOCC4)cc23)cc1	16.4µM*	5.3%	?	-12.6
CCCCOC(=O)CSC1=C(C#N)C(c2ccccc2OCC)C(C#N)C(=O)N1 (centres undefined)	?	10.3µM*	13.6%	-14.4
O=C(Nc1cc(S(=O)(=O)N2CCOCC2)ccc1Cl)c1cc([N+](=O)[O-])ccc1Cl	81.4%	11.6µM*	-14.7%	14.7
CCOC(=O)Cc1nnc(NC(=O)CSc2nncn2C)s1	6.51µM*	?	-0.8%	-1.4
COc1cccc(/C=N/NC(=O)c2c(C)nc3ccc(Cl)cn23)c1O	?	0.259µM*	-10.6%	-6.3
Cc1ccc(-n2c(C)c3c(C)nnc(C)c3c2C)cc1N	0.1%	-1.8%	5.0%	-4.2
CN(C)CCCNC(=S)NCCNc1nc2cc3c(cc2cc1C#N)OCO3	20.6µM*	14.6µM*	-17.3%	8.8
SMILES	MCF10A rerep	SW480 rerep	uPA surface inh	Giardia kill
FC(F)(F)c1cccc(CNC2c3ccccc3-c3ccccc32)c1	?	3.4%	3.6%	-12.5
CC(=O)[C@@]1(O)CC[C@H]2[C@@H]3C[C@H](C)C4=CC(=O)CC[C@]4(C)[C@H]3CC[C@@]21C	1.1%	29.3%	-6.4%	3.1
Clc1ccc2c(N/N=C/c3ccc(Br)cc3)ccnc2c1	2.59µM*	18.4µM*	-4.5%	-95.6*
CCOc1ccc(CN2CCN(Cc3cc4ccccc4[nH]3)CC2CCO)cc1 (centres undefined)	23.1µM*	?	14.0%	15.0
COc1ccc(NC(=O)C(C)N2c3cccc4cccc(c34)S2(=O)=O)cc1OC (centres undefined)	8.2µM*	13µM*	-11.5%	4.9
Cc1cc(-n2c(C)c3c(C)nnc(C)c3c2C)ccc1N	20.6µM*	?	2.3%	35.8
O=C(Nc1ccccc1)N1CCN(Cc2ccc(Cl)cc2)CC1	-6.5%	?	8.2%	9.4
CC(=O)N1CCN(S(=O)(=O)c2c(C)n(C)c(=O)n(C)c2=O)CC1	-0.6%	1.7%	8.7%	7.7
O=P(O)(O)C(O)(Cc1cccnc1)P(=O)(O)O	-7.5%	-10.7%	.	.
CCCCCCCCCCCCCCCCn1cc[n+](CC(C)=O)c1	14.6µM*	-35.4%	?	4.2
O=C(CSc1nc(-c2ccccc2)c(-c2ccccc2)[nH]1)NCc1ccco1	14.6µM*	11.6µM*	.	-12.5
Cc1cc(C(=O)N2CCCC(CO)(Cc3ccc(F)cc3)C2)c(C)o1 (centres undefined)	23.1µM*	?	-7.5%	-12.1
CCCCCCCCC[n+]1cccc2c3ccccc3ccc21	?	?	-21.3%	2.3
CC1=C(C(=O)Nc2ccccn2)C(c2cccnc2)n2nnnc2N1 (centres undefined)	8.2µM*	?	-7.5%	8.9
Cc1ccccc1Cn1ccc(NC(=O)c2cc3nc(-c4ccco4)cc(C(F)(F)F)n3n2)n1	8.2µM*	?	-3.3%	-6.4
Cc1ccccc1OCC(=O)NCC(=O)OCc1cccc2ccccc12	.	.	.	-17.7
COc1ccc(C(C[N+](=O)[O-])c2c(-c3ccccc3)cc3ccccn23)cc1OC (centres undefined)	20.6µM*	?	-6.6%	-8.9
CCCN1CNc2c(c(=O)[nH]c(=S)n2CCc2ccccc2C)C1	.	.	.	15.8
COc1ccc(CCC(=O)Nc2cc(S(=O)(=O)N3CCOCC3)ccc2OC(C)C)cc1	8.0%	-45.3%	9.6%	-4.3
COc1cc(-c2noc(C)c2C#CCO)cc(OC)c1OC	12.8%	1.2%	0.4%	13.4
O=C1COCCN1	.	.	.	22.4
CCCC(=O)NC(c1ccc(OC)cc1)c1c(O)ccc2ccccc12 (centres undefined)	3.66µM*	20.6µM*	-16.2%	-13.3
OCC(O)C(O)C(O)C(O)CO (centres undefined)	-1.6%	-7.9%	.	.
COc1ccc(NS(=O)(=O)c2ccc(OC)c(NC(=O)CNC(=O)c3ccc(OC)cc3)c2)cc1	16.9%	-16.7%	-11.2%	-17.2
O=C(COC(=O)/C=C/c1cccc(C(F)(F)F)c1)NCCN1C(=O)CSC1=O	25.9µM*	12.1%	?	-9.3
CCSC1=N/C(=C\c2ccccc2)C(=O)N1c1ccc(OC)cc1	14.6µM*	18.4µM*	-1.2%	7.2

Bioassay records: PubChem, National Center for Advancing Translational Sciences (NCATS)
